Holding throughout (test): PBM binding z-score (relative to random genomic background probes); higher = stronger binding; sequences stand for … in GC…GCGATTGACAGCGTAGAATGAAGG
The subject of experiment [1] is RARb homodimer (NR concentration 270 nM). Summed up: (§1)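 For binding z-scores, the reference was random background probes on custom Agilent 4×180K protein-binding microarrays. These arrays were incubated 1 h with ligand-free nuclear receptor dimers in PBS pH 7.4, 2% milk, 0.02% Triton X-100, 1 mM DTT, 0.2 mg/mL BSA and 0.4 mg/ml salmon testes DNA. Fluorescence was scanned after antibody detection of each partner (one per run) and regression-normalized.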

Experiment [2] has as its system RARg:RXRa (NR concentration 270 nM, RXRa partner concentration 90 nM). Summed up:
as §1

For experiment [3], the system named is RARg homodimer (NR concentration 270 nM). In outline:
as §1

In experiment [4] the test system is RXRa DBDmut IVT, anti-RXR (DBD mutation: RXRa K156A/R161A, NR concentration 90 nM). Summed up:
as §1

Experiment [5] concerns RXRa homodimer (NR concentration 180 nM). Summed up: as §1
Experiment [6] has as its system THRa:RXRa (NR concentration 90 nM, RXRa partner concentration 90 nM). In outline:
as §1

Experiment [7] concerns THRa homodimer (NR concentration 90 nM). Summed up:
as §1

Experiment [8] relates to VDR:RXRa (NR concentration 270 nM, RXRa partner concentration 90 nM). Summed up:
as §1

The subject of experiment [9] is VDR homodimer (NR concentration 270 nM). Summed up:
as §1

These results are taken from the supplement of paper PMC6555819.

Regarding TCTTGTAGATCAACAGGAGGTCAAGAAAGATCGA, the PBM binding z-score in experiment [1] amounted to 3.47; in experiment [2], 4.04; in [3] it was 2.84; in [4], 0.518; in [5], 3.64; in experiment [6], 3.02. Moreover, the PBM binding z-score in [7] was found to be 0.86; in experiment [8], 3.14; in experiment [9], 0.803.

On to GCTTACTGGTCAAAGGTTATAGCATGAATAGAAT, for which the PBM binding z-score in [1] stood at 1.78; in [2], 3.91; in experiment [3] it was 1.68; in [4] it was 0.714; in experiment [5] it was 4.35; in [6] it was 1.87. Besides, the PBM binding z-score in experiment [7] was -0.137; in [8] it was 2.42; in [9] it was 0.435.

In the case of AGAATGAGGGTATTAAGATCAGGGAATTGCGGTC, the PBM binding z-score came out at 0.61 in [1]; 0.0247 in experiment [2]; 0.0754 in [3]; 0.633 in experiment [4]; 0.379 in [5]; 0.534 in [6]. Further, the results for the PBM binding z-score in experiment [7], in experiment [8] and in [9] were 0.27, 0.128 and 0.315, respectively.

Turning to CGTCCAAGGTCAAAGGCCAGTGAAGAGATGACGG, the PBM binding z-score in [1] is 4.03; in [2], 6.17; in experiment [3], 6.72; in experiment [4], 3.33; in experiment [5], 6.48; in experiment [6], 3.82. For the same sequence, the PBM binding z-score in [7] came to 1.82; in experiment [8], 4.14; in experiment [9], 3.32.

Consider TAGGCTAGGTCAGATCGGGCCAGTATACGCTATA, for which the PBM binding z-score in experiment [1] was 2.06; in experiment [2], 2.87; in experiment [3], 3.61; in experiment [4], -0.36; in experiment [5], 1.45; in [6], 4.13. The figures for the PBM binding z-score in [7] and in experiment [9] were -0.412 and -0.515, respectively.

Consider CCGGACAGGTGAGAAGGTAACTCAGCCTCGATTA, for which the PBM binding z-score was 0.613 in experiment [1]; 0.4 in experiment [2]; 0.787 in experiment [3]; -0.0237 in experiment [4]; 0.117 in [5]; 0.16 in experiment [6]. Further, the PBM binding z-score in experiment [7] is 0.35; in [8], -0.403; in experiment [9], -0.222.

For GCTCGGAGGACAAGGTCGGAGCTTTGTCCGTAGA, the PBM binding z-score in experiment [1] is 0.998; in [2], 0.842; in [3] it was 1.11; in experiment [4], -0.395; in experiment [5], 0.103; in experiment [6], 1.37. Moreover, the figures for the PBM binding z-score in experiment [7], in experiment [8] and in experiment [9] were 0.277, -0.159 and -0.608, respectively.

TGAATGAGGTTATAAGATCCGGGAACGTTGCAAA: the PBM binding z-score in experiment [1] was 0.199; in experiment [2], 1.19; in experiment [3], 0.881; in experiment [4], 0.792; in [5], 1.78; in experiment [6] it was 1.7. The PBM binding z-score worked out at 0.151 in experiment [7], 0.946 in experiment [8] and 0.411 in experiment [9].

As to CCGACTAGGTTATGGGGCATTCAGGCAACGGTGA, the PBM binding z-score was 1.03 in experiment [1]; 0.358 in experiment [2]; 0.34 in experiment [3]; -0.142 in experiment [4]; 0.666 in experiment [5]; 0.586 in [6]. Also, the PBM binding z-score was 0.24 in experiment [7], -0.337 in [8] and 0.126 in [9].

On to CCTATTAGTTGTCCATAAGGGCAACCGAAGCTCG, for which the PBM binding z-score amounted to 1.81 in experiment [1]; 1.01 in experiment [2]; 0.8 in experiment [3]; 0.67 in experiment [4]; 0.161 in experiment [5]; 1.8 in experiment [6]. In addition, the PBM binding z-score stood at 1.64 in experiment [7], 0.958 in experiment [8] and 1.07 in experiment [9].

With TCTATTAGTTGATTAGGGTAACCGAAACAGCGGA, the PBM binding z-score in experiment [1] came out at 0.423; in experiment [2] it was 0.525; in [3] it was 0.53; in experiment [4], 1.03; in experiment [5], 0.666; in experiment [6], 1.61. Also, the results for the PBM binding z-score in [7] and in [9] were 0.861 and 0.517, respectively.

Turning to TCTGCTAGGTCAACGATGGTCAGCTTATCTGCTA, the PBM binding z-score in [1] was 3.56; in experiment [2], 4.14; in experiment [3], 4.75; in [4] it was 1.26; in experiment [5], 2.49; in [6] it was 3.22. For the same sequence, the values for the PBM binding z-score in experiment [7], in experiment [8] and in [9] were 0.783, 1.63 and -0.342, respectively.

Turning to ACTATTATTTGAGACGAGGGCAACCGATAGGTTG, the PBM binding z-score in [1] stood at 1.51; in experiment [2], 0.808; in experiment [3], 0.929; in experiment [4], 1.03; in [5], 0.916; in experiment [6], 1.12. Moreover, the PBM binding z-score in experiment [7] is 1.07; in [8], 1.1; in [9], 1.75.

Consider TCTAGTTGGTCAAAGGTAACACACTCGAAATGCG, for which the PBM binding z-score in [1] was found to be 1.51; in [2], 1.97; in experiment [3], 1.45; in experiment [4], 1.33; in experiment [5], 2.42; in experiment [6] it was 1.46. The values for the PBM binding z-score in [7], in experiment [8] and in experiment [9] were 0.935, 1.7 and 0.995, respectively.

On to TCTGCTAGGTCAACGATGGTCTGCTAATCTGCTA, for which the PBM binding z-score in experiment [1] is 2.72; in experiment [2], 3.69; in experiment [3], 4.4; in experiment [4] it was 0.993; in [5] it was 2.25; in experiment [6], 2.6. Also, the PBM binding z-score in experiment [7] was 0.712; in experiment [9], -0.658.

With ATCTCTAGGTAACAAGTTCGGTGAAAGAGAGGAC, the PBM binding z-score in [1] was 1.21; in [2], 0.788; in [3] it was 0.885; in experiment [4] it was 0.327; in [5], 0.444; in experiment [6], 1.48. Besides, the PBM binding z-score in [7] stood at 0.922; in experiment [9], 1.22.
